Experimental data taken from the supplement of paper PMC10849652.
Targets with a hit are over-represented here; the source holds about 8,800 in all. About 0.5% of all pairs of compound and target were hits.

Legend:
Test in all cases: log2 fold change, soluble protein after heating vs DMSO (PISA); higher = thermal stabilisation; K562 lysate, 10 uM; active = over 0.2 and 3.5 SD of the protein, either way, in both replicates (recomputed)
erlotinib = compound: C#Cc1cccc(Nc2ncnc3cc(OCCOC)c(OCCOC)cc23)c1 [erlotinib]
How it was run: (§1)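 Thermal stability, expressed as log-two fold change relative to solvent controls, is given from duplicates. Crude K562 extract in PBS pH 7.4 with 1 mM MgCl2, at 1 mg/mL protein, was treated with 10 μM compound for 30 min and heated in aliquots for 3 min across 48°C-58°C. After pooling, adjustment to 0.5% NP-40 at 4°C and centrifugation at 21,000xg for 90 min, supernatant protein was measured by TMTpro 16plex LC-MS/MS with channel sums equalised.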

[1] = compound: C/C(=N\NC(=O)C1=CC(=CC=C1)S(=O)(=O)N2CCOCC2)/C3=C(C=CC(=C3)Cl)O
How it was run: as §1

[2] = compound: C1=CC(=CC=C1C2=NC3=C(N2)C=C(C=C3)C(=O)N)OC4=CC=C(C=C4)Cl
How it was run: as §1

[3] = compound: C1=CC2=C(C=CC(=C2)/C=C\3/C(=O)NC(=NCC4=CC=CS4)S3)N=C1
How it was run: as §1

[4] = compound: C1=CC2=NC=CN=C2C=C1/C=C/3\C(=O)NC(=O)S3
How it was run: as §1

[5] = compound: C1=CC=C(C=C1)C2=NC(=C(N2)C3=CC=NC=C3)C4=CC(=C(C=C4)Cl)O
How it was run: as §1

[6] = compound: C1=CC=C2C(=C1)C3=NNC4=CC=CC(=C43)C2=O
How it was run: as §1

[7] = compound: C1CCN(C1)C(=O)NC2=CC=CC(=C2)NC3=NC=C(C(=N3)NCCC4=CN=CN4)Br
How it was run: as §1

[8] = compound: C1CN(CCC1(CC2=CC=C(C=C2)Cl)N)C3=NC=NC4=C3C=CN4
How it was run: as §1

IRAK-1-4 Inhibitor I = compound: C1COCCN1CCN2C3=CC=CC=C3N=C2NC(=O)C4=CC(=CC=C4)[N+](=O)[O-] [IRAK-1-4 Inhibitor I]
How it was run: as §1

ibrutinib = compound: C=CC(=O)N1CCC[C@@H](n2nc(-c3ccc(Oc4ccccc4)cc3)c3c(N)ncnc32)C1 [ibrutinib]
How it was run: as §1

[9] = compound: CC(=O)c1cnc2ccc(-c3cc(Cl)c(O)c(Cl)c3)nc2c1N[C@H]1CC[C@H](CN(C)C)CC1
How it was run: as §1

ralimetinib = compound: CC(C)(C)Cn1c(N)nc2ccc(-c3[nH]c(C(C)(C)C)nc3-c3ccc(F)cc3)nc21 [ralimetinib]
How it was run: as §1

[10] = compound: CC(C)(O)CC(=O)NCCn1ccc2ncnc(Nc3ccc(Oc4cccc(C(F)(F)F)c4)c(Cl)c3)c21
How it was run: as §1

[11] = compound: CC(C)C1=C2N=C(C=C(N2N=C1)NCC3=CC=CC=C3)NCCCCCCN
How it was run: as §1

[12] = compound: CC1=C(C(CC(=O)N1)C2=CC=C(C=C2)C(F)(F)F)C(=O)NC3=C(C=C4C(=C3)C=NN4)F
How it was run: as §1

[13] = compound: CC1=C(C2=C(C=C1)C(=O)C3=CC=CC=C3N2CCCN)C
How it was run: as §1

[14] = compound: CC1=C(C=C(C=C1)NC(=O)C2=CC(=CC=C2)C(C)(C)C#N)NC3=CC4=C(C=C3)N=CN(C4=O)C
How it was run: as §1

[15] = compound: CC1=C(C=C(C=C1)NC(=O)C2=CC(=CC=C2)N(C)C)NC(=O)C3=CC=C(C=C3)O
How it was run: as §1

[16] = compound: CC1=CC=C(C=C1)SC2=C3C=C(SC3=CN=C2)C(=O)N
How it was run: as §1

Measured: log2 fold change

TEX30 (UniProt Q5JUR7)
UniProt Q5JUR7, sequence (Q5JUR7 whole entry, looked up): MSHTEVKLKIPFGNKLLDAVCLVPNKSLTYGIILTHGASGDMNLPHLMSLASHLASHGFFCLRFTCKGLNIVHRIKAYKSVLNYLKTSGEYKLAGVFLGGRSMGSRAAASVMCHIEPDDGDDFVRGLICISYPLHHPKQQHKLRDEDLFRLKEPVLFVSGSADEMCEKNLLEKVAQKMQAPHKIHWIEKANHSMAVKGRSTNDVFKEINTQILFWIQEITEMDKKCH
inactive: erlotinib -0.012 | [1] -0.106 | [2] -0.112 | [3] 0.03 | [4] 0.046 | [5] -0.009 | [6] -0.065 | [7] -0.034 | [8] -0.007 | IRAK-1-4 Inhibitor I -0.031 | ibrutinib 0.17 | [9] 0.003 | ralimetinib 0.047 | [10] -0.053 | [11] -0.045 | [12] -0.033 | [13] 0.016 | [14] -0.027 | [15] 0.019 | [16] 0.019

TNPO3 (UniProt Q9Y5L0)
UniProt Q9Y5L0, sequence (Q9Y5L0 whole entry, looked up): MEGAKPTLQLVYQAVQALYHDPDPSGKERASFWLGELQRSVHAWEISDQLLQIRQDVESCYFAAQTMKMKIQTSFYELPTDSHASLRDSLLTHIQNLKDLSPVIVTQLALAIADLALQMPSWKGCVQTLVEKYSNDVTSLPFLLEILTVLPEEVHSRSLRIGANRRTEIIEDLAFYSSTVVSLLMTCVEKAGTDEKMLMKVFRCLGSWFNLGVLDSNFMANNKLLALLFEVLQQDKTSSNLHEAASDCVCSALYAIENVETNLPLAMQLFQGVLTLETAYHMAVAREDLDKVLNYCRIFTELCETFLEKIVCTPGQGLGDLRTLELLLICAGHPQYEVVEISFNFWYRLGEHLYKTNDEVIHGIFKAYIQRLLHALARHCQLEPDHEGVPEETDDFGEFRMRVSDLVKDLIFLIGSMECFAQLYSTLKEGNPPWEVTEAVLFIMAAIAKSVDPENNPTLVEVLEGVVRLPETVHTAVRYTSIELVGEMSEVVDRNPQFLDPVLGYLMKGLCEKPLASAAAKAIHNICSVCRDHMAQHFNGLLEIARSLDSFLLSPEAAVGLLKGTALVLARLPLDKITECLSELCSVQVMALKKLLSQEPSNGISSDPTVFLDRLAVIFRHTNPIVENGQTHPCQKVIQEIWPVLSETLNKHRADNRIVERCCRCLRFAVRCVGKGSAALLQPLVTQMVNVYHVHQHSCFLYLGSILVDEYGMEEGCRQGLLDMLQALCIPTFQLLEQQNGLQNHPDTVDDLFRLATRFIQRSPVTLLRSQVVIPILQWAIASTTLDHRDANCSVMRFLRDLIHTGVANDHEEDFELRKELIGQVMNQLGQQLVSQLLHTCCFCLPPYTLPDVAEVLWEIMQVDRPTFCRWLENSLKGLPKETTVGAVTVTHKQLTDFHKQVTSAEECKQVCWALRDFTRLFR
inactive: erlotinib 0.022 | [1] 0.001 | [2] -0.019 | [3] -0.018 | [4] 0.019 | [5] -0.008 | [6] 0 | [7] 0.018 | [8] 0.017 | IRAK-1-4 Inhibitor I 0.021 | ibrutinib -0.008 | [9] 0.015 | ralimetinib 0.003 | [10] -0.023 | [11] -0.033 | [12] -0.006 | [13] 0 | [14] -0.015 | [15] 0.003 | [16] 0.008

TUBB1 (UniProt Q9H4B7)
UniProt Q9H4B7, sequence (Q9H4B7 whole entry, looked up): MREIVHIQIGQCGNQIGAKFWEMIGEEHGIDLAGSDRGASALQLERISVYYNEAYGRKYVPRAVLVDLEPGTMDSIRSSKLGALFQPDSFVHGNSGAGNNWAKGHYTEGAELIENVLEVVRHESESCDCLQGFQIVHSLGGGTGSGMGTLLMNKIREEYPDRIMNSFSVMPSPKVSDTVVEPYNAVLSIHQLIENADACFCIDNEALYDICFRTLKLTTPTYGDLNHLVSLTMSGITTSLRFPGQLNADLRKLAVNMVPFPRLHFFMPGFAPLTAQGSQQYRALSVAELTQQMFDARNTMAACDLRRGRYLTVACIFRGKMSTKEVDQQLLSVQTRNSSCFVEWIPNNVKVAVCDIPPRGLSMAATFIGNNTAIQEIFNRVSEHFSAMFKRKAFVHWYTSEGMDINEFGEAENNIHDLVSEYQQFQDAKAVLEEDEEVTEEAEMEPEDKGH
inactive: erlotinib 0.011 | [1] 0.091 | [2] 0.005 | [3] 0.01 | [4] 0.022 | [5] -0.011 | [6] 0.014 | [7] 0.015 | [8] 0.027 | IRAK-1-4 Inhibitor I 0.019 | ibrutinib -0.005 | [9] -0.01 | ralimetinib -0.003 | [10] -0.007 | [11] 0 | [12] 0.049 | [13] 0.028 | [14] -0.036 | [15] 0.002 | [16] 0.012

TRIP12 isoform 2 (UniProt Q14669)
inactive: erlotinib 0.034 | [1] 0.013 | [2] -0.014 | [3] 0.004 | [4] 0.024 | [5] -0.027 | [6] -0.02 | [7] 0.019 | [8] -0.021 | IRAK-1-4 Inhibitor I -0.032 | ibrutinib 0 | [9] -0.031 | ralimetinib 0.109 | [10] 0.044 | [11] -0.028 | [12] -0.004 | [13] 0.066 | [14] 0.058 | [15] -0.012 | [16] 0.031

UBR1 (UniProt Q8IWV7)
inactive: erlotinib 0.01 | [1] 0.058 | [2] -0.055 | [3] -0.002 | [4] 0.026 | [5] 0.015 | [6] -0.016 | [7] -0.047 | [8] 0.008 | IRAK-1-4 Inhibitor I 0.002 | ibrutinib 0.007 | [9] 0.005 | ralimetinib 0.015 | [10] -0.044 | [11] -0.014 | [12] -0.011 | [13] 0.004 | [14] -0.004 | [15] -0.03 | [16] -0.008

UBE2H (UniProt P62256)
UniProt P62256, sequence (P62256 whole entry, looked up): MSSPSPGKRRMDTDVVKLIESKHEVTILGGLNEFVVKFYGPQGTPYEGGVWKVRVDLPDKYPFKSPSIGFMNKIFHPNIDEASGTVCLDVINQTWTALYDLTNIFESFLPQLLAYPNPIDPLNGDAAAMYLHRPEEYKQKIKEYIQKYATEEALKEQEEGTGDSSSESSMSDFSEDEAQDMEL
inactive: erlotinib -0.002 | [1] -0.002 | [2] 0.009 | [3] 0.008 | [4] 0.014 | [5] 0.029 | [6] 0.019 | [7] 0.013 | [8] -0.036 | IRAK-1-4 Inhibitor I -0.026 | ibrutinib 0.032 | [9] 0.026 | ralimetinib -0.033 | [10] -0.002 | [11] -0.004 | [12] 0.064 | [13] 0.022 | [14] 0.005 | [15] 0.026 | [16] -0.027

TRIM44 (UniProt Q96DX7)
UniProt Q96DX7, sequence (Q96DX7 whole entry, looked up): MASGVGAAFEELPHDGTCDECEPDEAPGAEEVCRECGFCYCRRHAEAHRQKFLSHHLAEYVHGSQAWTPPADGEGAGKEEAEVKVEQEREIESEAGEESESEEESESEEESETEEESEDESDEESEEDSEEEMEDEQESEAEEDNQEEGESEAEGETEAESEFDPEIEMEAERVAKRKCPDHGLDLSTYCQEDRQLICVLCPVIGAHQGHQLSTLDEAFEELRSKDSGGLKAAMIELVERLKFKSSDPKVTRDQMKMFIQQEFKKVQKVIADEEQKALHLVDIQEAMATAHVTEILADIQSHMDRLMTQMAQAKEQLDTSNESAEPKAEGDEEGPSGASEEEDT
inactive: erlotinib -0.066 | [1] 0.067 | [2] -0.016 | [3] -0.037 | [4] 0.057 | [5] -0.013 | [6] -0.038 | [7] 0.053 | [8] 0.072 | IRAK-1-4 Inhibitor I 0.043 | ibrutinib 0.031 | [9] 0.124 | ralimetinib 0.032 | [10] -0.013 | [11] -0.037 | [12] -0.021 | [13] -0.004 | [14] -0.044 | [15] 0.022 | [16] 0.086

TUBE1 (UniProt Q9UJT0)
UniProt Q9UJT0, sequence (Q9UJT0 whole entry, looked up): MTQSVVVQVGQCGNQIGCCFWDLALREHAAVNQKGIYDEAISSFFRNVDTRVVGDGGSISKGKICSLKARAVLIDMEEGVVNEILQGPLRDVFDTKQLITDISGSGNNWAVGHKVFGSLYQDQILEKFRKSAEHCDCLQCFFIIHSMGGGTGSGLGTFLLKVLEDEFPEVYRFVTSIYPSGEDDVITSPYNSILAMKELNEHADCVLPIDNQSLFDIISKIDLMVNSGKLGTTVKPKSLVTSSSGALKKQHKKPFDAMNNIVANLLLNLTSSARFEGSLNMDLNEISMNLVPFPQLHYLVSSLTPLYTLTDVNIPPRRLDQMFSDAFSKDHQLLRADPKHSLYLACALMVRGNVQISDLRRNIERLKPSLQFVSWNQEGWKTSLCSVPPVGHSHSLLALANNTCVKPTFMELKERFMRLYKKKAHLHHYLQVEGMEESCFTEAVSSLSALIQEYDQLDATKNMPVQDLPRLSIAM
inactive: erlotinib 0.051 | [1] -0.267 | [2] 0.095 | [3] -0.059 | [4] -0.063 | [5] -0.078 | [6] -0.033 | [7] -0.113 | [8] 0.047 | IRAK-1-4 Inhibitor I 0.023 | ibrutinib 0.065 | [9] -0.017 | ralimetinib 0.05 | [10] -0.034 | [11] 0.024 | [12] -0.001 | [13] 0.027 | [14] -0.02 | [15] 0.001 | [16] -0.03

TTL (UniProt Q8NG68)
inactive: erlotinib 0.056 | [1] 0.01 | [2] 0 | [3] 0.019 | [4] -0.001 | [5] -0.027 | [6] 0.097 | [7] 0.006 | [8] -0.074 | IRAK-1-4 Inhibitor I 0.019 | ibrutinib 0.014 | [9] 0.101 | ralimetinib -0.029 | [10] 0.037 | [11] 0.018 | [12] 0.016 | [13] -0.065 | [14] 0.063 | [15] 0.063 | [16] -0.074

TUBA1B (UniProt P68363)
UniProt P68363, sequence (P68363 whole entry, looked up): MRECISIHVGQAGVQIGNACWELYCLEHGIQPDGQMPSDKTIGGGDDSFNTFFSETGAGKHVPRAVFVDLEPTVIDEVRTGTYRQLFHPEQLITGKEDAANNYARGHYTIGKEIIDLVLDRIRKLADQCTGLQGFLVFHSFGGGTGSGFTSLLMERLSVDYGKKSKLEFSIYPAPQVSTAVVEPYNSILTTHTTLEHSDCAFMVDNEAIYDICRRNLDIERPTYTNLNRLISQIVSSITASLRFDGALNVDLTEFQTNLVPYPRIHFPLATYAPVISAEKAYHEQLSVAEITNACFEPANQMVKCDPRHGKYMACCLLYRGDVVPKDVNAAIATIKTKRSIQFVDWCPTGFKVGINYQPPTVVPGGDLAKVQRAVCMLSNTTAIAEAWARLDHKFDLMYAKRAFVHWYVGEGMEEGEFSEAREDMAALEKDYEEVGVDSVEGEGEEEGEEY
inactive: erlotinib 0.031 | [1] -0.022 | [2] 0.009 | [3] -0.018 | [4] 0.006 | [5] -0.013 | [6] -0.018 | [7] 0.009 | [8] 0.02 | IRAK-1-4 Inhibitor I 0.022 | ibrutinib -0.012 | [9] 0.008 | ralimetinib 0.025 | [10] 0.003 | [11] 0.021 | [12] -0.011 | [13] -0.003 | [14] 0.018 | [15] 0.022 | [16] 0.005

TUBB2A (UniProt Q13885)
UniProt Q13885, sequence (Q13885 whole entry, looked up): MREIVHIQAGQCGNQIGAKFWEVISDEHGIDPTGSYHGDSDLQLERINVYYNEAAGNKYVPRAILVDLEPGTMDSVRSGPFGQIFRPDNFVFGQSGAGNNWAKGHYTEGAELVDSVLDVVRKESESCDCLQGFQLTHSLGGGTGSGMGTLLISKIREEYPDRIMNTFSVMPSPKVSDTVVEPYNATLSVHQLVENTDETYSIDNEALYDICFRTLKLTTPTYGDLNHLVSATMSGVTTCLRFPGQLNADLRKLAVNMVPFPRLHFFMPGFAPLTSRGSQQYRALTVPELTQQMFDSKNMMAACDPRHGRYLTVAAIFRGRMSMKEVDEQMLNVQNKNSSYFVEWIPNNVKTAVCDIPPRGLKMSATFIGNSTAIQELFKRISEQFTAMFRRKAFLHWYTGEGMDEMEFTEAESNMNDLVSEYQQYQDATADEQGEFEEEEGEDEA
inactive: erlotinib 0.008 | [1] 0.04 | [2] 0.004 | [3] -0.021 | [4] -0.028 | [5] -0.008 | [6] -0.03 | [7] 0.014 | [8] 0.026 | IRAK-1-4 Inhibitor I 0.019 | ibrutinib 0.005 | [9] 0.014 | ralimetinib 0.032 | [10] -0.005 | [11] 0.027 | [12] 0.02 | [13] 0.001 | [14] -0.011 | [15] 0.032 | [16] 0.001

TLE3 isoform 4 (UniProt Q04726)
UniProt Q04726, sequence (Q04726 whole entry, looked up): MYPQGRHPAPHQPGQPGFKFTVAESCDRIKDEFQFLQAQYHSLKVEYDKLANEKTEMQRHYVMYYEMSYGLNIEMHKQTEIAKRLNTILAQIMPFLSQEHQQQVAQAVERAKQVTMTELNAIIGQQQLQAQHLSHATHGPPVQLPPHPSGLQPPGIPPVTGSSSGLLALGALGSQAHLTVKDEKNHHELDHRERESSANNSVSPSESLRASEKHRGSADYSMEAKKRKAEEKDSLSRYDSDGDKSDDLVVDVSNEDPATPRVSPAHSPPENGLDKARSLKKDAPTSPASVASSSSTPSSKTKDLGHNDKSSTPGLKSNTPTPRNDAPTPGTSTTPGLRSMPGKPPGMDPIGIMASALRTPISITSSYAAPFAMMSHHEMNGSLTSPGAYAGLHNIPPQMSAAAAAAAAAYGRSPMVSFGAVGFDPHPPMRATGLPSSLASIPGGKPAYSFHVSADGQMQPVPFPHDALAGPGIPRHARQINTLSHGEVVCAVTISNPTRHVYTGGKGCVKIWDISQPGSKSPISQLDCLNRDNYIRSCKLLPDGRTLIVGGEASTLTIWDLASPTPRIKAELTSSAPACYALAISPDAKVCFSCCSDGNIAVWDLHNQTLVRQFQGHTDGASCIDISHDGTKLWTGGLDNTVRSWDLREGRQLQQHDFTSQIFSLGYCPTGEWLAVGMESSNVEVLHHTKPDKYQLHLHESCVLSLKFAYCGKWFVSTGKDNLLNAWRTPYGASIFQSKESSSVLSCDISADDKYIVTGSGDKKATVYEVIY
inactive: erlotinib 0.005 | [1] -0.025 | [2] 0.03 | [3] -0.012 | [4] 0 | [5] 0.016 | [6] -0.002 | [7] -0.006 | [8] 0.029 | IRAK-1-4 Inhibitor I -0.016 | ibrutinib -0.002 | [9] -0.01 | ralimetinib 0.003 | [10] -0.005 | [11] 0 | [12] -0.023 | [13] 0.012 | [14] -0.016 | [15] 0.003 | [16] -0.022

TMEM97 (UniProt Q5BJF2)
UniProt Q5BJF2, sequence (Q5BJF2 whole entry, looked up): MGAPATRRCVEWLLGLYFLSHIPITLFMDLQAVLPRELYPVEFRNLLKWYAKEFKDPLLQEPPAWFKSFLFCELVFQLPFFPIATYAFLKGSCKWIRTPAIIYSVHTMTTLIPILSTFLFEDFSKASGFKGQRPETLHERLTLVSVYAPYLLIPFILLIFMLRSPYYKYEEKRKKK
inactive: erlotinib 0.01 | [1] 0.043 | [2] 0.036 | [3] 0.007 | [4] 0.019 | [5] 0 | [6] 0.002 | [7] -0.033 | [8] 0.018 | IRAK-1-4 Inhibitor I 0.091 | ibrutinib 0.01 | [9] 0.012 | ralimetinib 0.004 | [10] -0.056 | [11] -0.034 | [12] -0.025 | [13] -0.032 | [14] 0.003 | [15] 0.042 | [16] -0.017

TOE1 (UniProt Q96GM8)
inactive: erlotinib -0.035 | [1] -0.064 | [2] 0.006 | [3] 0.036 | [4] 0.054 | [5] -0.021 | [6] -0.024 | [7] 0 | [8] -0.035 | IRAK-1-4 Inhibitor I -0.021 | ibrutinib 0.011 | [9] -0.001 | ralimetinib 0.007 | [10] 0.003 | [11] 0.008 | [12] -0.061 | [13] -0.023 | [14] -0.02 | [15] 0.014 | [16] 0.011

TBL2 (UniProt Q9Y4P3)
UniProt Q9Y4P3, sequence (Q9Y4P3 whole entry, looked up): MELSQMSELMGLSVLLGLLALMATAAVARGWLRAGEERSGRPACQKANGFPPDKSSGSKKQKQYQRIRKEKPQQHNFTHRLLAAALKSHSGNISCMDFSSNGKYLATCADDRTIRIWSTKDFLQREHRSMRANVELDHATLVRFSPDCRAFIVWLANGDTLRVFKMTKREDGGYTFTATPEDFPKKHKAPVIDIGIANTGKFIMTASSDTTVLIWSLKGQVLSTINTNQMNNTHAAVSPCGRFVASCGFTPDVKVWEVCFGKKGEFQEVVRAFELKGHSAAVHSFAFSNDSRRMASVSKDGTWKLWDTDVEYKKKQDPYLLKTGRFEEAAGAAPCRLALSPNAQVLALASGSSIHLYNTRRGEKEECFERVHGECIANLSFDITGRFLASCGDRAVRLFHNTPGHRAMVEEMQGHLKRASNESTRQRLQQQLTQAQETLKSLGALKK
inactive: erlotinib -0.019 | [1] 0.061 | [2] -0.027 | [3] 0.061 | [4] -0.023 | [5] 0.038 | [6] -0.06 | [7] -0.027 | [8] 0.001 | IRAK-1-4 Inhibitor I -0.022 | ibrutinib 0.014 | [9] 0.059 | ralimetinib 0.005 | [10] -0.001 | [11] 0 | [12] 0.045 | [13] 0.031 | [14] -0.008 | [15] 0.03 | [16] 0.05

UBE3C (UniProt Q15386)
inactive: erlotinib 0.035 | [1] -0.061 | [2] -0.067 | [3] 0.011 | [4] -0.036 | [5] -0.01 | [6] -0.022 | [7] 0.027 | [8] 0.049 | IRAK-1-4 Inhibitor I 0 | ibrutinib -0.011 | [9] 0.024 | ralimetinib 0.012 | [10] -0.028 | [11] -0.011 | [12] 0.005 | [13] 0.04 | [14] -0.021 | [15] 0.021 | [16] 0.01
